VP16 counter: VP16 counterscreen qHTS for inhibitors of ROR gamma transcriptional activity | Drosophila S2 Gal4-VP16 UAS-luciferase, luminescence, 20 h | Potency, µM (titrated, usually from 53.6 µM), for the others: at the highest dose activity, negative = inhibition, actives largely listed as inhibitors | 310,000 tested, 3.5% active;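 further: Gal4-VP16 expression switched on by copper sulfate through the metallothionein promoter; potency means the concentration at half of the fitted maximal effect; on the % scale 0 is the no-effect control and ±100 the full control effect; nearly all actives have a fitted effect of over 50% in size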
RORg inh: qHTS for inhibitors of ROR gamma transcriptional activity. Potency, µM (highest dose often 53.6 µM), for inactives: at the top dose activity change, negative = inhibition, usual class: inhibitors. 310,000 tested, 5.4% active. AID 2551, 2010. Nuclear receptor ROR-gamma (Mus musculus), P51450. Drosophila S2 Gal4-RORgamma UAS-luciferase reporter, 20 h; further: potency means the concentration at half of the fitted maximal effect; on the % scale 0 is the no-effect control and ±100 the full control effect; nearly all actives have a fitted effect of over 60% in size
Target sequence (P51450 whole entry, looked up, the tested form may be a part): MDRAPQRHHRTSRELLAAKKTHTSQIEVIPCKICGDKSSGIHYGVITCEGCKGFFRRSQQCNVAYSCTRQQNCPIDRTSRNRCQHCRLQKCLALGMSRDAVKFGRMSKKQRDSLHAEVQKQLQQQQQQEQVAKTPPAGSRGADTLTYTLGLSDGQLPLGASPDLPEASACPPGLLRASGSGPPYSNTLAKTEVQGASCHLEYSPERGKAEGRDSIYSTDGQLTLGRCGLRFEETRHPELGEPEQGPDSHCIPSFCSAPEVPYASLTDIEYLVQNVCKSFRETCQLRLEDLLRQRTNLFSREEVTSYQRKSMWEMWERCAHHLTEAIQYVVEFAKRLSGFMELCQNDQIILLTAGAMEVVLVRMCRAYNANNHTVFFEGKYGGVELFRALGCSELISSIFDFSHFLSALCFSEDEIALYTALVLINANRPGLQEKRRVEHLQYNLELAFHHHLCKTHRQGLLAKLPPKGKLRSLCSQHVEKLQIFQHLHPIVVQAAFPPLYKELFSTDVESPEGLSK
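Using a luciferase readout, inhibitors were identified by reduced reporter activity in Drosophila cells coexpressing a copper-inducible Gal4–ROR gamma fusion and UAS-driven Photinus luciferase, incubated 20 hr after 700 uM copper sulfate.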
MCF10A rereplic: A quantitative high throughput screen for small molecules that induce DNA re-replication in MCF 10a normal breast cells | MCF 10A DNA re-replication, Hoechst nuclear intensity, 48 h | Potency, µM (highest dose often 46.1 µM), inactives show top-dose activity, positive = re-replication, hits mostly activators | 350,000 tested, 2.9% active | AID 624296, 2012; further: potency means the concentration at half of the fitted maximal effect; % of control where 0% means no effect; nearly all actives have a fitted effect of over 50% in size
SW480 rereplic: A quantitative high throughput screen for small molecules that induce DNA re-replication in SW480 colon adenocarcinoma cells. SW480 DNA re-replication, Hoechst DNA content imaging, 48 h. Potency, µM (titrated, usually from 46.1 µM), for inactives: at the highest dose re-replication activation, most hits filed as activators. 340,000 tested, 1.8% active. AID 624297, 2012; further: potency means the concentration at half of the fitted maximal effect; % of control where 0% means no effect; nearly all actives have a fitted effect of over 55% in size
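Per well, 250 cells were exposed to pinned compound for 48 hr. Nuclear DNA was visualised with Hoechst (40 min, 37 C) and total object intensity recorded by fluorescence scanning.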
IL-1B inflam inh: qHTS for Inhibitors of Inflammasome Signaling: IL-1-beta AlphaLISA Primary Screen | activity change, % at 57.5 µM | 360,000 tested, 4.7% active | AID 743279, 2014 | THP-1 LPS/ATP IL-1B secretion, AlphaLISA, 16 h; hits give low values; in the data active means activity change below about -50%; inconclusive means mostly about -30% to -49%; further: on the % scale 0 is the no-effect control and ±100 the full control effect
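THP-1 cells pretreated 1 hr with compounds (up to 57.5 uM final), then stimulated with LPS (250 ng/mL final) plus ATP (1.25 mM final); secreted IL-1B measured by AlphaLISA after 16 hr, decreased signal indicating inhibition.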
* hit, by the source's call; i = inactive; ? = inconclusive; nt = no result given; [ ] = remark or other dose. Only some compounds are listed: those with a hit (about 11% of all), similar ones and a draw of the others. Unless noted, the call rests on the fitted dose curve; in most records, active means well fitted curve in the direction sought with a large enough effect; inconclusive means small, poorly fitted or top-dose-only effect, or another doubt; inactive means no such curve, though single readings can be large; an effect the other way counts as inactive or inconclusive.

SMILES	VP16 counter	RORg inh	MCF10A rereplic	SW480 rereplic	IL-1B inflam inh
COc1ncnc2c1ncn2CCCNCC(c1ccccc1)c1ccccc1	nt	nt	nt	nt	14.5
COC(=O)c1sc(NC(=O)c2cc3c(s2)CCCC3)nc1C	?	1.78µM*	?	16.4%	-52.4*
NC(=S)Nc1cc(Cl)cc(Cl)c1	-5.9%	-33.3%	-19.7%	-43.1%	nt
CCOC(=O)C1=C[C@@H](C2CCCC2)N(S(=O)(=O)c2ccc([N+](=O)[O-])cc2)[C@H]1c1ccccc1	nt	nt	nt	nt	23.6
CC(C)NC(=S)N1CCC(Cc2ccccc2)CC1	-19.8%	1.12µM*	?	4.3%[1.84 µM]	-10.2
Cc1ccc(O)c(NC(=S)NC(=O)C(C)C)c1	-1.0%	11.2µM*	1.6%	-52.8%	-2.3
COc1ccc(Cl)cc1NC(=O)C1CCN(C(=O)Nc2ccccc2)CC1	nt	nt	-1.7%	?	-28.1
C/C(=N\NC(=O)c1ccc(Cl)cc1)c1ccc(Br)s1	1.12µM*	0.355µM*	8.2%	-0.9%	-27.8
CCOCc1nc(N)nc(N)c1-c1cccc(Cl)c1	nt	nt	nt	nt	11.5
O=C(C[C@H]1C/C=C\CC[C@@H](Cc2ccc(F)cc2)C(=O)O[C@H](c2ccccc2)CNC1=O)N[C@H](CO)Cc1ccccc1	nt	nt	3.6%	-42.1%	-9.8
COc1ccc(-c2csc(NC(=O)CN3C(=O)C4CCCCC4C3=O)n2)cc1OC (centres undefined)	-5.6%	14.4%	-0.9%	-2.0%	i
COc1cc(C(=O)N/N=c2/sc3ccccc3n2C)cc(OC)c1OC	-15.3%	-29.0%	-0.8%	-0.1%	6.9
CC(C)(C)c1ccc(C(=O)NC(=S)NCc2cccnc2)cc1	-10.9%	-5.4%	6.2%	?	3.6
CC(C)(C)c1cc(NCCCn2ccnc2)n2ncc(-c3ccc(Cl)cc3)c2n1	0.0%	?	?	?	-86.4*
CCOc1ccc(C(=O)NC(=S)NC2CCCC2)cc1[N+](=O)[O-]	15.8µM*	5.01µM*	9.9%	-0.2%	-13.3
O=C(NC(=Nc1nc2ccccc2o1)NC(=O)c1ccccc1)c1ccccc1	21.6%	-8.9%	?	-1.5%	-16.1
COC(=O)[C@H]1[C@H]2CC3c4[nH]c5ccccc5c4CCN3C[C@@H]2CC[C@@H]1O (some centres undefined)	1.2%	4.6%	-2.3%[20.6 µM]	-8.4%	nt
Cc1[nH]c2ccccc2c1C(=O)COC(=O)c1ccccc1O	nt	nt	0.5%	1.0%	-1.2
CCCn1c(=S)[nH]c2cc(C(=O)N3CCc4ccccc43)ccc2c1=O	3.55µM*	2.82µM*	?	-8.4%	-8.4
O=C(NNC(=O)c1cccc([N+](=O)[O-])c1)c1ccncc1	7.0%	0.8%	-41.3%	-2.5%	8.8
COC(=O)c1cnn(-c2ccc(F)cc2F)c1/C=N/NC(=S)NC(C)(C)C	?	1.26µM*	1.2%	-0.7%	33.8
COc1ccc(NC(=O)c2ccc(OC)c(S(=O)(=O)N3CCCCC3C)c2)cn1 (centres undefined)	nt	nt	0.1%	-16.9%	62.3
CCn1cc(C(=O)NCc2ccco2)c(=O)c2cc(F)c(N3CCN(C(=O)c4ccco4)CC3)cc21	-9.4%	-0.2%	13µM*	-2.1%	?
Cc1ccccc1-c1nnc(SCC(=O)N(C)C2CCS(=O)(=O)C2)n1C (centres undefined)	nt	nt	-2.2%	-14.4%	-0.2
CCOC(=O)c1c(-c2ccccc2)csc1NC(=O)/C(C#N)=C\c1ccc(O)c(OC)c1	nt	nt	2.31µM*	?	-7.6
SMILES	VP16 counter	RORg inh	MCF10A rereplic	SW480 rereplic	IL-1B inflam inh
COc1ccc(CC(N)c2csc(Nc3ccccn3)n2)cc1 (centres undefined)	nt	nt	nt	nt	-50.1*
CC(C)OC(=O)CC1C(=O)NCCN1C(=S)NC(=O)c1ccccc1 (centres undefined)	-18.0%[10 µM]	18.0%	6.3%	?	-5.4
Cc1ccc(S(=O)(=O)N(C(=O)c2ccncc2)c2ccc3oc4c(c3c2)CCCC4)cc1[N+](=O)[O-]	0.5%	22.3%	14.6µM*	14.0%	8.7
Cc1ccc(Cl)cc1NC(=O)CSc1nnc(C)n1-c1ccccc1	5.62µM*	3.98µM*	-0.2%	-1.1%	-2.0
O=C1CC2CCCC(C1)S2=O (centres undefined)	nt	nt	nt	nt	-23.2
CCC(NC(=O)C1CCCC1)c1ccccc1 (centres undefined)	nt	nt	-9.2%	-5.5%	12.6
COc1ccc(-n2nc(C(=O)NCC(=O)Nc3cccc(Cl)c3)c3ccccc3c2=O)cc1OC	11.2µM*	?	21.2%	12.0%	1.7
O=C(CN1C(=O)NC2(CCc3ccccc32)C1=O)NCc1ccc(Cl)cc1 (centres undefined)	nt	nt	12.2%	-21.0%	0.0
O=C(C#Cc1ccccc1)c1ccco1	3.16µM*	2.82µM*	?	5.8µM*	-100.6*
COc1ccccc1CNc1nc(Nc2ccccc2-n2cccn2)c2sccc2n1	nt	nt	nt	nt	-14.8
Cc1ccc2nc(C)c(C(=O)N/N=C/c3cccs3)n2c1	-2.2%	11.2µM*	?	?	0.0
Cc1cc(C)cc(NC(=S)NC2CC3CCCC(C2)N3C2CCCC2)c1 (centres undefined)	5.2%	35.5µM*	9.9%	17.0%	-2.5
COC(=O)c1ccc(-c2noc(CN(C)CCC3CCCCO3)n2)cc1 (centres undefined)	5.62µM*	5.62µM*	5.3%	-11.7%	33.5
Cn1c(/C(C#N)=C/c2ccncc2)nc2ccccc21	-24.0%	-15.5%	?	18.4µM*	-52.3*
COc1ccccc1/C=C/C=N/NC(=O)Cc1cccs1	?	10µM*	0.4%	-0.9%	-25.6
COc1ccc([C@H]2CC(=O)C=C(c3cc(C)ccc3OC)C2)cc1	nt	nt	?	16.4µM*	-7.6
COC(=O)c1ccc(Cn2cnc3c(Cl)ncnc32)cc1	nt	nt	23.6%	18.2%	-93.7*
CC1CN(c2ccc([N+](=O)[O-])c(NCCOc3ccccc3)c2)CCN1 (centres undefined)	-4.3%	-2.5%	21.7%	16.3%	-61.6*
O=C(NCc1ccccc1)C(c1ccc(C(F)(F)F)cc1)n1c(=O)c(-c2ccco2)nc2ccccc21 (centres undefined)	nt	nt	nt	nt	0.0
Cc1cc(NCCN2CCOCC2)c2ccc3ccccc3c2n1	-7.1%	12.4%	?	?	-82.2*
CC(C)C[C@@H](CC(=O)N[C@@H](CCC(=O)O)CC(=O)O)NC(=O)[C@@H]1CNCC[C@H]1NC(=O)C[C@H](CCCN)NC(=O)C[C@H](CO)NC(=O)[C@@H]1CNCC[C@H]1N	5.2%	-28.0%	nt	nt	nt
Cc1nn(-c2ccccc2)c(C)c1-c1cc(C(=O)N/N=C/c2ccc(O)cc2)[nH]n1	16.6%	?	18.4µM*	22.5%	-21.6
Cc1cc(C)c(C)c(S(=O)(=O)N2CCC(C(=O)N3CC(C)CC(C)C3)CC2)c1C (centres undefined)	nt	nt	?	6.9%	-74.7*
COC(=O)c1ccc(Sc2nnnn2-c2ccccc2)c([N+](=O)[O-])c1	?	12.6µM*	?	10.3µM*	-9.9
CCOc1ccccc1N(C)S(=O)(=O)c1ccc2c(c1)N(C(C)=O)CCO2	-6.5%	-8.7%	-3.6%	5.1%	-17.2
CCNc1ncc2nc(-c3cccs3)c(=O)n(CCc3ccccc3)c2n1	4.1%	3.7%	nt	nt	nt
CC(=O)c1sc2nc(C)c3c(c2c1N)CCCC3	-12.0%	-14.2%	18.4µM*	14.6µM*	nt
COCCOc1ccc(C(F)(F)F)cc1NC(=O)COC(=O)Cc1c[nH]c2ccccc12	nt	nt	5.3%	2.6%	-2.8
Cc1ccc(C(=O)Nc2ccccc2C(=O)NCC2CCCO2)cc1 (centres undefined)	-3.7%	2.9%	-0.3%	-5.3%	-3.9

From PubChem BioAssay
